The nature of assay [1]: Cell Viability - Renal Proximal Tubule (AID 545).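 Further: cells exposed to compound for 40 hours; nearly all actives have a fitted effect of over 40% in size.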 Further: potency means the concentration at half of the fitted maximal effect.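 On activity change, negative = cytotoxicity: 0% = DMSO only and -100% = 100 µM tamoxifen.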 The note with it: renal proximal tubule cells viability, primary cells of rat origin; activity change, negative = cytotoxicity: at 91.7 µM (top of the series). In short, it runs like this:
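Rat kidney proximal tubule cells, freshly isolated; 1000 cells/well, 5 hr settle, compound 40 hr 37 °C. CellTiter-Glo 20 min RT, luminescence read. AC50 by standard Hill fit.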

Assay [2] is described as follows: MultiTox-Fluor Cytotoxicity Assay - LYMP1-002 - Dead Cells (AID 960).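 Further: cells exposed to compound for 16 h at 37 °C; 0% = DMSO and 100% = tetraoctylammonium bromide; nearly all actives have a fitted effect of over 60% in size.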 The method in brief: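 Cells were plated, rested 5 hr, then treated with compound dilution series for 16 hr at 37 C. After adding substrate reagent and 60 min at room temperature, dead-cell protease fluorescence gave concentration-response curves fitted by the Hill equation.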
Assay [3] is described as follows: qHTS assay for small molecule agonists of retinoid X receptor alpha signaling (AID 588544; calls by dose curve). Conditions: HEK293T RXRa-UAS-bla, beta-lactamase reporter, 18 h; 530 nm emission. On the technique in general: In qHTS, concentration-response curves come from the screen itself.
In assay [4] the target is Retinoic acid receptor RXR-alpha (Homo sapiens) (UniProt P19793). The description is as above.
Chain of Retinoic acid receptor RXR-alpha (Homo sapiens) (P19793 whole entry, looked up): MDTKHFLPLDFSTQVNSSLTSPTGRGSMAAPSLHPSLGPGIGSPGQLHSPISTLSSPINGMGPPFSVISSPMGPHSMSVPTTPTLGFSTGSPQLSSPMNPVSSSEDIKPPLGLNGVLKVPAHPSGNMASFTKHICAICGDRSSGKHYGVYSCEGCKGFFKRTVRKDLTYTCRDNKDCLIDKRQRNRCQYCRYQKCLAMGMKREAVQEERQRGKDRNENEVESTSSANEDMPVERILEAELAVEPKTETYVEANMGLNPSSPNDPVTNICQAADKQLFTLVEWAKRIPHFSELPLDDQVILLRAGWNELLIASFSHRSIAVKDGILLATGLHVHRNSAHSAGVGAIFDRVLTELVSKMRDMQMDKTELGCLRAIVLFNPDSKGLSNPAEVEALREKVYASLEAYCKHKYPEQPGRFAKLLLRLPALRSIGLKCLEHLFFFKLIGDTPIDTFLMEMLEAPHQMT
Assay [5] concerns the target Thyroid hormone receptor beta (Homo sapiens) (UniProt P10828). The assay can be described thus: qHTS assay for small molecule agonists of thyroid hormone receptor beta signaling (AID 588545; calls by dose curve;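 further: 0% = DMSO only and 100% = 10 nM T3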). The method in brief: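 Beta-lactamase reporter activity under TR response element control is measured in HEK 293 cells after 18 hrs compound exposure. Signal is ratiometric CCF4 fluorescence, 460/530 nm.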

Assay [6] can be described thus: qHTS assay for small molecule disruptors of the mitochondrial membrane potential - 1 hr assay (AID 651754; calls by dose curve; further: nearly all actives have a fitted effect of over 35% in size; further: potency means the concentration at half of the fitted maximal effect). In short, it runs like this:
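Loss of mitochondrial potential shifts the cationic dye from red mitochondrial aggregates to green cytoplasmic monomers. Cells (HepG2) are treated with compound for 1 hr before a 30 min dye incubation at 37C.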

A short description of assay [7]: qHTS assay for small molecule disruptors of the mitochondrial membrane potential - 5 hr assay (AID 651755; calls by dose curve; further: nearly all actives have a fitted effect of over 40% in size; further: potency means the concentration at half of the fitted maximal effect). The method in brief: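 Membrane-potential dye readout: red aggregate (540 ex/590 em) versus green monomer (490 ex/535 em) fluorescence after 30 min dye loading, following 5 hr compound exposure at 37C of overnight-plated HepG2 cells.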
Assay [8] in a line: qHTS assay for small molecule agonists of the antioxidant response element (ARE) signaling pathway measured by Nrf2-dependant transcriptional activity (AID 720636; active means well fitted curve in the direction sought with a large enough effect in the repeat runs; an effect the other way counts as inactive or inconclusive; further: % of control where 0% means no effect). In short, it runs like this: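 Quantitative HTS format in HepG2 cells stably expressing an ARE-luciferase reporter; 16 hr compound treatment at 37 C, luciferase signal detected with ONE-Glo.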
The target in assay [9] is Nuclear receptor subfamily 1 group I member 2 (Rattus norvegicus) (UniProt Q9R1A7). The assay can be described thus: qHTS assay for small molecule activators of the rat pregnane X receptor (rPXR) signaling pathway (AID 651751; call rule not given here; further: 0% is about no effect). The note with it: rPXR reporter cells, luciferase (One-Glo), 24 h.
Chain of Nuclear receptor subfamily 1 group I member 2 (Rattus norvegicus) (Q9R1A7 whole entry, looked up): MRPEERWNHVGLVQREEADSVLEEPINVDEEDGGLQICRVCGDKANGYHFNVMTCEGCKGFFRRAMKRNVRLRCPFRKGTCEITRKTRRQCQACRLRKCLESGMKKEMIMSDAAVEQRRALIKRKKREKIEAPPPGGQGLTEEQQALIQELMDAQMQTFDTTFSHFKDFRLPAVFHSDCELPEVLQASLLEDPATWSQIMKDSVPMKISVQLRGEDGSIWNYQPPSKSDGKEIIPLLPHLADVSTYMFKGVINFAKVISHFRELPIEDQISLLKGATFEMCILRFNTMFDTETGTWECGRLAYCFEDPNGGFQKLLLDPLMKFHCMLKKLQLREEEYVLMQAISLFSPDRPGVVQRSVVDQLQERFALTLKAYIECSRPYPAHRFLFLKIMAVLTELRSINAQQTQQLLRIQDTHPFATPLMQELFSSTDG
Assay [10] in a line: Cell Viability - H-4-II-E (AID 543).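 Further: cells exposed to compound for 40 hours; on the % scale 0 is the no-effect control and ±100 the full control effect; nearly all actives have a fitted effect of over 35% in size.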 In short, it runs like this: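 Cells seeded at 1500 per well and rested 5 hr; compounds added; 40 hr incubation at 37 °C; CellTiter-Glo added, 20 min at room temperature; luminescence read. Hill-equation fits gave AC50.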
Assay [11] in a line: Cell Viability - SH-SY5Y (AID 544).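 Further: cells exposed to compound for 40 hours; 0% = DMSO alone and -100% = 100 µM tamoxifen; nearly all actives have a fitted effect of over 55% in size.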 The note with it: SH-SY5Y neuroblastoma cell viability; viability change, negative = cytotoxic: at 92.2 µM (top of the series). In short, it runs like this: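 Cells were plated at 1500 per well and allowed 5 hr at 37 °C. Compounds were added across a concentration range and incubated 40 hr at 37 °C. CellTiter-Glo was added for 20 min at room temperature before luminescence reading.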

A short description of assay [12]: Cell Viability - LYMP2-004 (AID 966).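 Further: plate controls were DMSO only for no effect and tetraoctylammonium bromide control for full effect; nearly all actives have a fitted effect of over 65% in size.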 In short, it runs like this:
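qHTS cytotoxicity: human lymphoblastoid line, 24 hr compound treatment, 37 C, complete medium. Viability read as cellular ATP via luciferase luminescence; tetraoctylammonium bromide served as positive control.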

Assay [13] in a line: Cell Viability - LYMP2-005 (AID 967).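 Further: plate controls were DMSO only for no effect and 92 µM tetraoctylammonium bromide control for full effect.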 The method in brief:
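Steps: seed 2500 LYMP2-005 cells/well, incubate 5 h at 37 C, add compound, incubate 24 h at 37 C, add CellTiter-Glo, wait 30 min at RT, read luminescence. Concentration-response data fitted to Hill equation for AC50.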

Assay [14] in a line: Cell Viability - LYMP2-009 (AID 968).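 Further: 0% = DMSO alone and the full-kill end = tetraoctylammonium bromide at 92 µM; nearly all actives have a fitted effect of over 55% in size.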
Assay [15] can be described thus: Cell Viability - LYMP2-015 (AID 971).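 Further: 0% = DMSO only and full effect = 92 µM tetraoctylammonium bromide; nearly all actives have a fitted effect of over 55% in size.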 In short, it runs like this:
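Cells are seeded at 2500 per well and incubated 5 hr at 37 C. Compounds are added across a concentration series for 24 hr at 37 C. CellTiter-Glo is added, and luminescence is read after 30 min at room temperature.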

Assay [16] in a line: Cell Viability - LYMP2-017 (AID 972).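 Further: cells exposed to compound for 24 hours at 37 °C; on the % scale 0 is the no-effect control and ±100 the full control effect; nearly all actives have a fitted effect of over 55% in size.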 The method in brief: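 Cytotoxicity is scored as a concentration-dependent drop in cellular ATP in a human lymphoblastoid line after 24 hr treatment at 37 C. Values are AC50s from Hill-equation modelling.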
Assay [17] can be described thus: Cell Viability - LYMP2-006 (AID 978).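 Further: cells exposed to compound for 24 hours; on the % scale 0 is the no-effect control and ±100 the full control effect; nearly all actives have a fitted effect of over 60% in size.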 The method in brief:
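qHTS, 1536-well; 2500 cells/well, 5 hr 37 C; cpd 24 hr 37 C; CellTiter-Glo 30 min RT; luminescence. Tetraoctylammonium bromide pos. ctrl. AC50 via Hill eqn.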

Assay [18] is described as follows: Cell Viability - LYMP2-010 (AID 981). The method in brief: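 Steps: seed 2500 LYMP2-010 cells per well; incubate 5 hr at 37 C; add compound; incubate 24 hr at 37 C; add CellTiter-Glo, wait 30 min at room temperature; read luminescence. Concentration-response fitted to Hill equation for AC50.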
Assay [19] is described as follows: Cell Viability - Hek293 (AID 427;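 active means compounds whose dose-response curve shows a full or clear partial loss of cell viability, called from curve shape rather than a numeric limit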;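 further: potency means the concentration at half of the fitted maximal effect; cells exposed to compound for 40 hours at 37 °C before reading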). Conditions: qHTS. The method in brief:
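Luminescent ATP read-out (CellTiter-Glo, 20 min RT) after 40 hr compound exposure at 37 °C in complete medium. Signal normalized to DMSO (basal) and 100 uM tamoxifen (100% inhibition); concentration-response fitted with the standard Hill equation to give AC50.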

The nature of assay [20]: Cell Viability - N2a (AID 540).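 Further: plate controls were DMSO alone for no effect and tamoxifen control for full effect; nearly all actives have a fitted effect of over 45% in size.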 The note with it: N2a mouse neuroblastoma cell viability; activity change, negative = cytotoxicity: at 92.2 µM (top of the series). The method in brief: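 Cytotoxicity was scored as loss of cellular ATP in N2a cells, a mouse neuroblastoma line. Compounds are applied in a qHTS concentration series for 40 hr at 37 °C.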

Several values for one entry are separate records, joined by “and”; a condition that tells them apart may be missing. Identical values can stand only once. Inconclusive results are not listed. Activity calls are given as the source filed them. Unless noted, the call rests on the fitted dose curve; in most records, active means well fitted curve in the direction sought with a large enough effect; inconclusive means small, poorly fitted or top-dose-only effect, or another doubt; inactive means no such curve, though single readings can be large; an effect the other way counts as inactive or inconclusive.

Chain of Thyroid hormone receptor beta (Homo sapiens) (P10828 whole entry, looked up): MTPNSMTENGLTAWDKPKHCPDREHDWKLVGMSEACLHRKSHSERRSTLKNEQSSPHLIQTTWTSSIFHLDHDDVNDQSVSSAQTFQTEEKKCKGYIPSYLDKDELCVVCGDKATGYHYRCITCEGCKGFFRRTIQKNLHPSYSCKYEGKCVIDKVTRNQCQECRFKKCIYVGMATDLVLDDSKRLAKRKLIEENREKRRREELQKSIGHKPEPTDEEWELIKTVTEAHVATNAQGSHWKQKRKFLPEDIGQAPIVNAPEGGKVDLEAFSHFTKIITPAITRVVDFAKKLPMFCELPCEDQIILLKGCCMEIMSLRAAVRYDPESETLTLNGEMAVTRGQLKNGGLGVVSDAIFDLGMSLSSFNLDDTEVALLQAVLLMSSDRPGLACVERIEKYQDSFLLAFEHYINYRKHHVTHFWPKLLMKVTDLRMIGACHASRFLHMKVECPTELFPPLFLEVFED

Take `Cc1c(C(=O)O)c(O)cc2c1C(=O)c1c(O)c([C@H]3O[C@H](CO)[C@@H](O)[C@H](O)[C@H]3O)c(O)c(O)c1C2=O`: the Potency in assay [1] was 31.6 µM (active). Besides, the Potency result in assay [2], in [4], in assay [5], in assay [6], in assay [7] and in assay [8] was “inactive” each time. Also, the max response was -6.4% in [3] and -9.27% (inactive) in [9].

Regarding `CCCCC(CC)COP(=O)(OCC(CC)CCCC)OCC(CC)CCCC` (stereo not given), the Potency result in assay [10], in assay [11], in [1], in assay [12], in assay [13] and in assay [14] was “inactive” in each case. Further, the Potency result in assay [15], in [16], in assay [17], in [18], in assay [4] and in assay [5] was “inactive” each time. For the same molecule, the Potency result in assay [6], in assay [7] and in assay [8] was “inactive” throughout. Besides, the max response in assay [3] is -2.54%; in assay [9], 1.51% (inactive).

Regarding `Nc1ccc2c(c1)C(=O)c1ccccc1C2=O`, the Potency in assay [19] is > 92 µM (inactive); in [6] it was 1.33 µM (active); in [7], 1.5 µM (active). Further, the activity change, negative = cytotoxicity in assay [20] is -27.2% (inactive). Besides, the Potency entry in assay [2], in assay [12], in assay [13], in assay [17], in assay [4] and in [5] was “inactive” each time. For the same molecule, in [3], the max response was 6.46% and 2.42%.

As for `CC(/C=C/C=C(C)/C=C/C(=O)O)=C\C=C\C=C(C)\C=C\C=C(C)\C=C\C(=O)O`, the Potency in assay [19] is > 92 µM (inactive). In [20], the activity change, negative = cytotoxicity was -5.79% (inactive). Moreover, the Potency entry in assay [10], in [2], in assay [14], in assay [15], in [16] and in assay [17] was “inactive” in each case. Also, the Potency entry in assay [18], in [4], in [6] and in assay [7] was “inactive” each time. Moreover, the viability change, negative = cytotoxic in assay [11] was -97% (active). For the same molecule, the max response in assay [3] was 4.44%; in assay [9] it was 10.8% (inactive).

For `Nc1cnn([C@@H]2O[C@H](CO)[C@@H](O)[C@H]2O)c(=O)n1`, the Potency in [19] was > 92 µM (inactive). Also, the activity change, negative = cytotoxicity in [20] was 8.82% (inactive). The Potency result in [10], in [11], in assay [1], in assay [2], in assay [12] and in assay [13] was “inactive” throughout. Further, the Potency entry in assay [14], in [15], in assay [16], in assay [17], in assay [18] and in assay [4] was “inactive” throughout. The Potency entry in [5], in [6], in [7] and in assay [8] was “inactive” throughout. Moreover, the max response in assay [3] is 11.7%; in assay [9], 3.54% (inactive).

In the case of `Cc1cc2nc(N)sc2cc1C`, in assay [19], the Potency is > 92 µM (inactive). For the same molecule, the Potency entry in assay [11], in [2], in assay [12], in assay [13], in assay [14] and in assay [15] was “inactive” throughout. Further, the Potency entry in [16], in [17], in assay [18], in assay [4], in assay [5] and in assay [6] was “inactive” throughout. Besides, the Potency result in assay [7] is “inactive”. The max response in assay [3] was -11.8%.

For `Brc1ccc(-c2ccccc2)cc1`, in assay [19], the Potency is > 92 µM (inactive). For the same molecule, the activity change, negative = cytotoxicity in assay [20] is -19.3% (inactive). Also, the Potency entry in assay [10], in [11], in assay [1], in [2], in assay [12] and in assay [13] was “inactive” each time. For the same molecule, the Potency result in [14], in assay [15], in assay [16], in assay [17], in assay [18] and in [4] was “inactive” each time. Moreover, the Potency entry in assay [5] and in assay [8] was “inactive” throughout. In addition, the max response in assay [3] was 4.33%; in [9] it was 1.6% (inactive).
